Measured values published in PubChem BioAssay (Tox21).
Results filed as inconclusive are left out. Calls of active or inactive are those of the source. The call rests on the fitted dose curve.

system: not listed separately; experiment: qHTS assay to identify small molecule agonists or antagonists of the thyroid stimulating hormone receptor (TSHR) signaling pathway - wild type cell line counter screen (AID 1259384); conditions: HEK293 wild type, cAMP HTRF counter-screen, hits give high values; series mostly up to 92.4 µM; cAMP activity change: at the top concentration
Procedure, shortened: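 Wild-type Hek293 cells, 800/well, 18 h at 37C, then compound with Ro20-1724 for 30 min RT. cAMP by HTRF (cAMP-d2/anti-cAMP cryptate), 1 h RT, fluorescence read. 15 concentrations, triplicates.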
On the % scale 0 is the no-effect control and ±100 the full control effect.

Row | Structure (SMILES) | cAMP activity change
1 | C[N+]1(C)CCC(=C(c2ccccc2)c2ccccc2)CC1 | -1.25% [at 42.5 µM] (inactive)
2 | CC[C@@H]([C@H](C)O)n1ncn(-c2ccc(N3CCN(c4ccc(OC[C@@H]5CO[C@@](Cn6cncn6)(c6ccc(F)cc6F)C5)cc4)CC3)cc2)c1=O | -0.3% [at 42.5 µM] (inactive)
3 | CCCCCC=CCC=CCCCCCCCC(=O)OCC | 3.03% [at 42.5 µM] (inactive)
4 | CN1Cc2cc(C(=O)N3CCC(C4CCNCC4)CC3)ccc2N[C@@H](CC(=O)O)C1=O | -7.24% [at 42.5 µM] (inactive)
5 | Cc1cc(S(=O)(=O)O)ccc1N=Nc1c(O)ccc2ccccc12 | -2.63% (inactive)
6 | Cc1ccccc1N1C(=O)c2cc(S(N)(=O)=O)c(Cl)cc2NC1C (centres undefined) | 0.0624% [at 42.5 µM] (inactive)
7 | CCCCC(CC)C(=O)OCCOCCOCCOCCOC(=O)C(CC)CCCC (centres undefined) | -2.2% (inactive)
8 | CN1CCN(c2c(F)cc3c(=O)c(C(=O)O)cn4c3c2OCN4C)CC1 | 0.366% [at 18.9 µM] (inactive)
9 | C=CC(=O)NCOCC(C)C | 1.39% (inactive)
10 | C1COCO1 | -1.39% (inactive)
11 | c1cnc2c(n1)CCCC2 | 0.0992% (inactive)
12 | O=C(CCCCCCCCC#CI)Oc1ccccc1 | -4.54% [at 42.5 µM] (inactive)
13 | CCCCCCCCCOC(C)=O | -0.431% (inactive)
14 | O=C(O)c1cccc(O)c1 | -0.621% (inactive)
15 | CC(CCO)CCc1ccccc1 (centres undefined) | -5.1% (inactive)
16 | Oc1cc(O)c(Cl)cc1Cl | -0.167% (inactive)
17 | CCCCC(CC)COC(=O)COc1ccc(Cl)cc1C (centres undefined) | 4.27% (inactive)

Row | Structure (SMILES) | cAMP activity change
18 | CC(=O)N(c1onc(C)c1C)S(=O)(=O)c1ccc(N)cc1 | -5.59% [at 42.5 µM] (inactive)
19 | CC1(C)C(=O)N(Br)C(=O)N1Cl | 1.03% (inactive)
20 | O=C(/C=C/c1ccccc1)OCCCc1ccccc1 | 3.97% (inactive)
21 | CCCOC(=O)c1ccc(C(=O)OCCC)nc1 | -1.3% (inactive)
22 | Cc1ccc(/C=N/n2c(-c3ccccc3)csc2=S)cc1 | 2.64% [at 42.5 µM] (inactive)
23 | CC1(C)O[C@@H]2C[C@H]3[C@@H]4CCC5=CC(=O)C=C[C@]5(C)[C@H]4[C@@H](O)C[C@]3(C)[C@]2(C(=O)CO)O1 | 4.11% [at 42.5 µM] (inactive)
24 | O=C1NCCN1 | 4.53% (inactive)
25 | CCCC(=O)O[C@]1(C(=O)COC(=O)CC)CC[C@H]2[C@@H]3CCC4=CC(=O)CC[C@]4(C)[C@H]3[C@@H](O)C[C@@]21C | 6.72% [at 18.9 µM] (inactive)
26 | O=C(O)c1ccc(CO)o1 | 2.61% (inactive)
27 | CCCCN(CCCC)CCCOC(=O)c1ccc(N)cc1 | -5.63% [at 42.5 µM] (inactive)
28 | CCOC(=O)c1ccccc1C | 2.68% (inactive)
29 | CCCCCCOC(=O)C(C)C | 0.574% (inactive)
30 | CC1=C(C=O)C(C)(C)CCC1 | 4.12% (inactive)
31 | CC(=O)OCC(=O)[C@@]12OC(C)(C)O[C@@H]1C[C@H]1[C@@H]3C[C@H](F)C4=CC(=O)C=C[C@]4(C)[C@@]3(F)[C@@H](O)C[C@@]12C | 3.74% [at 42.5 µM] (inactive)
32 | CC1CC(O)CC(C)(C)C1 (centres undefined) | 0.314% (inactive)
33 | CN1CCCN=C1/C=C/c1cccs1 | 0.317% [at 42.5 µM] (inactive)
34 | Cc1cc(OI)c(C(C)C)cc1-c1cc(C(C)C)c(OI)cc1C | -0.371% [at 42.5 µM] (inactive)

biological target: Thyrotropin receptor (Homo sapiens) (UniProt P16473); experiment: qHTS assay to identify small molecule antagonists of the thyroid stimulating hormone receptor (TSHR) signaling pathway (AID 1259385); conditions: TSHR-HEK293 cAMP HTRF, TSH-stimulated antagonist mode; series mostly up to 92.4 µM; activity change, negative = inhibition: at the top concentration; further: nearly all actives have a fitted effect of over 20% in size; further: potency means the concentration at half of the fitted maximal effect
Procedure, shortened: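 TSHR-HEK293 cells (800/well) plated 18 h, then compounds with Ro20-1724 and TSH at 1.5 ng/mL final, 30 min at room temperature. cAMP quantified by HTRF (cAMP-d2/anti-cAMP-cryptate, 1 h); 15 concentrations in triplicate.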

Chain of Thyrotropin receptor (Homo sapiens) (P16473 whole entry, looked up): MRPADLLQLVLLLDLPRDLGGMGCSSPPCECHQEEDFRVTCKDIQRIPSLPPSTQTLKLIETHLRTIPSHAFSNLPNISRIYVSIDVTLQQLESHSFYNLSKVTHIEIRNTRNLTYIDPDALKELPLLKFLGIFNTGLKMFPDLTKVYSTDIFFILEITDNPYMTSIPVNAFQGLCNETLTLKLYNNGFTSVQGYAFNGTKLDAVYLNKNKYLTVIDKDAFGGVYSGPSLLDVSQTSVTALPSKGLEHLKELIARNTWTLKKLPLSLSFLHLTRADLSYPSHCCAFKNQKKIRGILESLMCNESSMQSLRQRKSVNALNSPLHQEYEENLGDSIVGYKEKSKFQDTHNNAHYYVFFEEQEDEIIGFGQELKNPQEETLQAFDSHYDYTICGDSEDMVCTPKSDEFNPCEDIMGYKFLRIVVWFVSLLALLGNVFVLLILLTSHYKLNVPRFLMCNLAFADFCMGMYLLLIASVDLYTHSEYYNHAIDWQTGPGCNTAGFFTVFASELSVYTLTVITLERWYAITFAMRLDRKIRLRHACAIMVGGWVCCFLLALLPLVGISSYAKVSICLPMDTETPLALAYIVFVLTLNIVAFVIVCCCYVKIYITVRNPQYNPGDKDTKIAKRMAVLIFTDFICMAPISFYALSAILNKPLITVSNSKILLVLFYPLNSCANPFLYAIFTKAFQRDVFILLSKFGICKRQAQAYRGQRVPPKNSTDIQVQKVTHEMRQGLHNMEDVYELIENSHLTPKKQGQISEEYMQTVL

Row | Structure (SMILES) | activity change, negative = inhibition | Potency
35 | C[N+]1(C)CCC(=C(c2ccccc2)c2ccccc2)CC1 | 0.822% [at 42.5 µM] (inactive) | –
36 | CC[C@@H]([C@H](C)O)n1ncn(-c2ccc(N3CCN(c4ccc(OC[C@@H]5CO[C@@](Cn6cncn6)(c6ccc(F)cc6F)C5)cc4)CC3)cc2)c1=O | – | 29.8 µM (active)
37 | CCCCCC=CCC=CCCCCCCCC(=O)OCC | 3.75% [at 42.5 µM] (inactive) | –
38 | CN1Cc2cc(C(=O)N3CCC(C4CCNCC4)CC3)ccc2N[C@@H](CC(=O)O)C1=O | 3.54% [at 42.5 µM] (inactive) | –
39 | Cc1ccccc1N1C(=O)c2cc(S(N)(=O)=O)c(Cl)cc2NC1C (centres undefined) | 1.21% [at 42.5 µM] (inactive) | –
40 | CC[C@H](NC(=O)c1cc(F)ccc1NS(=O)(=O)c1cccc2cccnc12)c1ccccc1 | -0.385% (inactive) | –
41 | CN1CCN(c2c(F)cc3c(=O)c(C(=O)O)cn4c3c2OCN4C)CC1 | -3.1% [at 19 µM] (inactive) | –
42 | C=CC(=O)NCOCC(C)C | -0.778% (inactive) | –
43 | C1COCO1 | 0.467% (inactive) | –
44 | c1cnc2c(n1)CCCC2 | 1.98% (inactive) | –
45 | O=C(CCCCCCCCC#CI)Oc1ccccc1 | 4.5% [at 42.5 µM] (inactive) | –
46 | CCCCCCCCCOC(C)=O | 2.3% (inactive) | –
47 | O=C(O)c1cccc(O)c1 | -0.0273% (inactive) | –
48 | CC(CCO)CCc1ccccc1 (centres undefined) | 0.579% (inactive) | –
49 | Oc1cc(O)c(Cl)cc1Cl | 1.78% (inactive) | –
50 | CC(=O)N(c1onc(C)c1C)S(=O)(=O)c1ccc(N)cc1 | 1.96% [at 42.5 µM] (inactive) | –
51 | CC1(C)C(=O)N(Br)C(=O)N1Cl | -0.154% (inactive) | –
52 | O=C(/C=C/c1ccccc1)OCCCc1ccccc1 | -5.3% (inactive) | –
53 | CCCOC(=O)c1ccc(C(=O)OCCC)nc1 | 2.44% (inactive) | –
54 | Cc1ccc(/C=N/n2c(-c3ccccc3)csc2=S)cc1 | -10.9% [at 42.5 µM] (inactive) | –
55 | CC1(C)O[C@@H]2C[C@H]3[C@@H]4CCC5=CC(=O)C=C[C@]5(C)[C@H]4[C@@H](O)C[C@]3(C)[C@]2(C(=O)CO)O1 | -8.53% [at 42.5 µM] (inactive) | –
56 | O=C1NCCN1 | -4.66% (inactive) | –
57 | CCCC(=O)O[C@]1(C(=O)COC(=O)CC)CC[C@H]2[C@@H]3CCC4=CC(=O)CC[C@]4(C)[C@H]3[C@@H](O)C[C@@]21C | -1.62% [at 19 µM] (inactive) | –
58 | O=C(O)c1ccc(CO)o1 | -4.56% (inactive) | –
59 | CCOC(=O)c1ccccc1C | 0.0235% (inactive) | –
60 | CCCCCCOC(=O)C(C)C | 1.54% (inactive) | –
61 | CC1=C(C=O)C(C)(C)CCC1 | -0.0878% (inactive) | –
62 | CC1CC(O)CC(C)(C)C1 (centres undefined) | 0.712% (inactive) | –
63 | CN1CCCN=C1/C=C/c1cccs1 | -2.32% [at 42.5 µM] (inactive) | –
64 | Cc1cc(OI)c(C(C)C)cc1-c1cc(C(C)C)c(OI)cc1C | 4.73% [at 42.5 µM] (inactive) | –
